# FMDV inh – blocks foot and mouth disease virus. Potency, µM (highest dose often 57.9 µM), inactives show at the highest dose activity change, negative = inhibition, most hits filed as inhibitors. 1.2% of 410,000 active. FMDV antiviral cell-based qHTS. AID 1159524; calls by dose curve; tested in HEK293T cells; note: read-out not given here; potency is the fitted concentration of half-maximal effect; % is set by controls: 0 for no effect and ±100 for the full control effect; nearly all actives have a fitted effect of over 45% in size
# LASV entry inh – inhibitors of Lassa virus binding or cell entry; 1.2% of 300,000 active; Potency, µM (doses to about 37.9 µM), inactives show at the highest dose activity change, negative = inhibition, most hits filed as inhibitors; AID 540256; Lassa virus pseudotype entry inhibition, cell reporter; calls by dose curve; tested in HEK293 cells; note: potency is the fitted concentration of half-maximal effect; % is set by controls: 0 for no effect and ±100 for the full control effect; nearly all actives have a fitted effect of over 50% in size
# HCV inhibitor – blocks hepatitis C virus. Huh7.5.1 HCVcc-Cre infection, luciferase reporter, 44 h. 3.4% of 340,000 active. Potency, µM (titrated, usually from 41.8 µM), for inactives: at the top dose activity change, negative = inhibition, actives largely listed as inhibitors; active = well fitted inhibition curve with a large enough effect; inconclusive = small, poorly fitted or top-dose-only effect, or another doubt; inactive = no such curve, though single readings can be large or run the other way; note: potency is the fitted concentration of half-maximal effect; % is set by controls: 0 for no effect and ±100 for the full control effect
#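 Infectious HCV cell culture screen: compound-treated cells (1,000/well, pre-plated 4 h) are infected with HCVcc-Cre at roughly 0.5 moi and grown 44 h. Infection is quantified by luciferase signal after 15 min substrate incubation at room temperature.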
# Cycloheximide cs – affects cycloheximide protein synthesis inhibition readout, counter-screen | cell reporter, cycloheximide protein synthesis inhibition counterscreen | max response, % | 12% of 300,000 active; in the data active = max response mostly above about 13%, no sharp cut-off; inactive = mostly below about 14%; note: read at 38.3 µM for the half of the compounds with a filed dose; 0% is about no effect
# MARV entry inh – inhibitors of Marburg virus binding or cell entry. Marburg virus pseudotyped entry inhibition, cell reporter. Potency, µM (highest dose often 37.8 µM), for inactives: at the highest dose activity change, negative = inhibition, hits mostly inhibitors. 1.8% of 300,000 active; calls by dose curve; tested in HEK293 cells; note: potency is the fitted concentration of half-maximal effect; % is set by controls: 0 for no effect and ±100 for the full control effect
# Shiga toxin inh – inhibitors of Shiga toxin in Vero cells. 9.2% of 290,000 active. inhibition, % at 38.7 µM. Vero cells, Shiga toxin protein synthesis inhibition reporter; in the data active = inhibition mostly above about 28%, no sharp cut-off; inactive = mostly below about 43%; note: 0% is about no effect
# * hit, by the source's call; ? = inconclusive; . = no result shown; [ ] = remark or other dose. Hits are enriched below; roughly 13% of the tested compounds scored in any of these assays.
SMILES,FMDV inh,LASV entry inh,HCV inhibitor,Cycloheximide cs,MARV entry inh,Shiga toxin inh
COc1ccc(-c2nc(NC(=O)c3cc(C(C)(C)C)nn3C)sc2C)cc1,28µM*,?,5.6µM*,6,9.2µM*,14
O=C(NCC1CCCO1)c1cc(C(=O)C2CC2)c[nH]1 (stereo not drawn),0%,-3%,8%,8,-19%,3
CCCCNc1ncnc2c1cnn2-c1ccc(Cl)cc1,-9%,.,10µM*,51*,.,72*
CCCN1CCC(=O)N(C(CSc2ccc(Br)cc2)CC(C)C)CC1 (stereo not drawn),.,.,.,36*,.,89*
CCN(CC)CCCNC(=O)CSc1nc(-c2cccs2)cc(C(F)(F)F)n1,-10%,?,?,-2,-28%[46.1 µM],-9
O=C(NCCCn1ccnc1)c1cc(-c2ccc(Br)cc2)on1,0%,.,?,29*,.,59
O=C(Cc1c(F)cccc1Cl)N/N=C/c1cccs1,46%,5%[46.1 µM],5%[8.37 µM],14,19%[46.1 µM],-4
C/C=C/c1ccc(OCC(=O)Nc2cc(OC)c(OC)c(OC)c2)c(OC)c1,?,10µM*,?,-2,?,-7
CSc1ccc(C#N)cc1NC(=O)c1cccnc1Cl,-5%,24%[46.1 µM],11%,-1,2%[46.1 µM],-5
O=[N+]([O-])c1cccc(-c2n[nH]c(=S)n2-c2ccc(Br)cc2)c1,-19%,17%[46.1 µM],24%,-4,-1%[46.1 µM],-9
Cc1cc(C)c(NC(=O)Cn2c(=O)n(-c3ccc(CC(=O)NCC4CCCO4)cc3)c(=O)c3ccccc32)c(C)c1 (stereo not drawn),3%,-12%[46.1 µM],-8%,-5,?,-6
Cc1ccsc1/C=N/NC(=O)C1CC(=O)N(c2ccccc2)C1 (stereo not drawn),5%,3%,-10%,5,2%,-9
N/C(=N\OC(=O)CCC1CCCC1)c1ccc(Cl)cc1,2%,.,8%,9,.,17
CN1CCN(c2ccc(CNS(=O)(=O)c3ccccc3)cc2)CC1,14%,3%,17%,1,20%[14.2 µM],16
CCOC(=O)C1CCCN(c2ncnc3c2nnn3C)C1 (stereo not drawn),-12%,?,.,.,.,.
CC(=O)c1ccc(NC(=O)CCCC(=O)c2ccccc2)cc1,-5%,.,13%,-4,.,-16
COc1ccccc1NC=C1C(=O)OC(C)(C)OC1=O,63%,-3%,4%,36*,-12%,82*
CC(=C/c1ccccc1)/C=N/NC(=O)c1ccccn1,?,?,1%,33*,?,23*
O=C(Nc1c(Cl)ccc2nsnc12)c1ccc([N+](=O)[O-])o1,-26%,.,?,41*,.,51*
CCN(CC)S(=O)(=O)c1ccc2c(c1)nc(CCC(=O)O)n2CC,-2%,10%,15%,-1,1%[14.2 µM],-5
O=C(NC(=S)Nc1sc2c(c1C(=O)O)CCCC2)c1ccccc1,-12%,21%[46.1 µM],-3%,12*,3%[46.1 µM],21
CNC(=O)c1ccccc1NC(=O)c1cccc(S(=O)(=O)N2CCC(C)CC2)c1,0%,22µM*,?,9,?,-22
Cc1ccc2c(C)c(C(=O)NCC3CCOCC3)oc2c1C,-24%,.,.,.,.,.
Cc1nc2cc(NCc3cc([N+](=O)[O-])ccc3O)ccc2n1Cc1ccccc1,-11%,3%[46.1 µM],4%,2,8%[46.1 µM],33
Cn1cnnc1SCc1nc(N)nc(Nc2ccccc2)n1,65%,14%,16%,3,?,28
SMILES,FMDV inh,LASV entry inh,HCV inhibitor,Cycloheximide cs,MARV entry inh,Shiga toxin inh
COc1ccc(N(CC(=O)O)S(=O)(=O)c2ccccc2[N+](=O)[O-])c(OC)c1,5%,.,20%,1,.,-16
CCN(CC)c1ccc(NC(=S)NC(=O)c2ccco2)cc1,18%,?,-26%,38*,0%,61*
Cc1ccc(S(=O)(=O)c2cn(C)c3cc(N4CCN(C)CC4)c(F)cc3c2=O)c(C)c1,12%,.,13µM*,-8,.,-30
Cn1c2ccccc2c2ncn(CCC3=CCCCC3)c(=O)c21,0%,4%,-27%,17*,?,27
Cc1nc(Nc2cccc(Cl)c2)c2oc3ccccc3c2n1,-25%,?,-27%,20*,?,31*
Oc1ccccc1-c1nc(/C=C/c2ccc(F)cc2)nn1-c1ccccc1,0%,15%[46.1 µM],.,.,17%[46.1 µM],.

# Compound activity as filed in PubChem.
